High-throughput results deposited in PubChem by National Center for Advancing Translational Sciences (NCATS).
PNC assembly inh – perinucleolar compartment assembly inhibition. PC3M PTB-GFP, PNC prevalence imaging, 16 h; stronger effect = lower value. activity change (PNC), negative = inhibition, % at 10 µM. actives 3.1% (n = 140,000);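 active = readout at or below -70, meaning at least 70% loss of cells showing the perinucleolar compartment, a nuclear body marking cancer cells; inconclusive = readout between -30 and a set limit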;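 note: plate controls were DMSO wells for no effect and camptothecin positive control wells for full effect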
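Read-out is percentage of cells bearing a perinucleolar compartment, from automated 20x imaging of fixed, Hoechst-stained PC3M PTB-GFP cells. Cells were seeded 4 h, then exposed 16 h to compound (23 nl of library stock) in duplicate plates.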
IMPase inh – cell-permeable inhibitors of inositol monophosphatase (IMPase) | P97697 | CHO-M1 cells, IP1 accumulation, HTRF TR-FRET ratio | inhibition (IP1 accumulation), % at 46.1 µM | 120,000 tested, under 10 active; active = well fitted curve in the direction sought with a large enough effect in the signal ratio, not every such curve was filed as active; inconclusive = small, poorly fitted or top-dose-only effect, or a change in a side signal; inactive = no such curve, though single readings can be large or run the other way; the % refers to the signal ratio;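 note: cells stimulated with carbachol in lithium chloride buffer; plate controls were DMSO basal wells for no effect and reference inhibitor wells for full effect; higher means more IMPase inhibition seen as more IP1 and lower FRET ratio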
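Elevated IP1 in lysates lowers TR-FRET signal (665/620 ratio and 620 channel reported). Cells were CHO-M1, given carbachol (50 uM as added) plus 50mM LiCl, pH 7.4, 30 min, 37C; compounds titrated up to 46 uM; AC50 by Hill equation.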
HPGD inh – blocks human HPGD enzyme activity; P15428; purified HPGD, NADH fluorescence kinetic, PGE2 substrate; Potency, µM, without a hit: at the top dose activity change, negative = inhibition, hits mostly inhibitors; actives 4.3% (n = 150,000); AID 894; note: potency is the fitted concentration of half-maximal effect
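NADH formation kinetics: reaction with 30 uM PGE2 and 1 mM NAD+ (final), 20 nM enzyme, Tris-HCl pH 8 with Tween 20, after 15 min compound preincubation at room temperature. Fluorescence change, last versus first of five reads.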
ALDH1A1 block – ALDH1A1 (human) enzyme inhibition. Purified ALDH1A1, NADH fluorescence, propionaldehyde substrate. Potency, µM (series often up to 75.3 µM), inactives show at the highest dose activity, negative = inhibition, usual class: inhibitors. actives 7.3% (n = 220,000);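 note: potency is the fitted concentration of half-maximal effect; plate controls were no enzyme wells and a reference inhibitor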
12-hLO inh – blocks human 12-lipoxygenase activity | actives 0.12% (n = 150,000) | purified 12-hLO, xylenol orange hydroperoxide absorbance | P18054 | AID 1452 | Potency, µM (doses to about 57.1 µM), for inactives: at the top dose activity change, negative = inhibition, most hits filed as inhibitors; active = well fitted curve in the direction sought with a large enough effect; inconclusive = small, poorly fitted or top-dose-only effect, or another doubt; inactive = no such curve, though single readings can be large; an effect the other way counts as inactive or inconclusive; note: potency is the fitted concentration of half-maximal effect; nearly all actives have a fitted effect of over 55% in size
Target sequence (P18054 whole entry, looked up): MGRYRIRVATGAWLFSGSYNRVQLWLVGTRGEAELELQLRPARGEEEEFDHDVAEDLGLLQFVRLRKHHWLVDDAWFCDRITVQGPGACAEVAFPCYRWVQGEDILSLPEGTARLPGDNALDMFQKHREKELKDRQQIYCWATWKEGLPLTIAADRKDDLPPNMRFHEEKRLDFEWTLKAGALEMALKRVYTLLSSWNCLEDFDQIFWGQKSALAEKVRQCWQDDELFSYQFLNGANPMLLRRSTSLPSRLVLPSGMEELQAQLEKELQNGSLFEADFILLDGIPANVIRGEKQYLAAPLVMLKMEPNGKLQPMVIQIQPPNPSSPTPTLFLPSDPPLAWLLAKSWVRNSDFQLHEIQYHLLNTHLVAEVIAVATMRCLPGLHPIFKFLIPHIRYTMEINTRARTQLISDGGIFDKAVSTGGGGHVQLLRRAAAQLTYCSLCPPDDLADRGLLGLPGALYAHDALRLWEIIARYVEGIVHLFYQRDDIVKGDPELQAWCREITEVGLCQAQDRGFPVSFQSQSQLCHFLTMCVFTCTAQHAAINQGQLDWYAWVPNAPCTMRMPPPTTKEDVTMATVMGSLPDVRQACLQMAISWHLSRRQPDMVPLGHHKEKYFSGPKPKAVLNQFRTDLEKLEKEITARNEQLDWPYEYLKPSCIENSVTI
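Hydroperoxide output read as Fe(III)-xylenol orange absorbance, 573-to-405 nm ratio, after 30 min reaction with 40 uM arachidonic acid. Enzyme: 150 nM purified human 12hLO, 15 min compound preincubation; 25 mM Hepes pH 7.0, room temperature.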
IMPase Li cell – IMPase inhibition in cells with lithium potentiation; CHO-M1 cells, IP1 TR-FRET (IP-One), carbachol + lithium; Potency, µM (highest dose often 59.4 µM), for the others: at the top dose activity, negative = IMPase inhibition, usual class: inhibitors; actives 0.35% (n = 210,000); AID 1457; active = well fitted curve in the direction sought with a large enough effect; inconclusive = small, poorly fitted or top-dose-only effect, or another doubt; inactive = no such curve, though single readings can be large; an effect the other way counts as inactive or inconclusive;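 note: IP1 builds up when IMPase is blocked and the TR-FRET signal falls; potency is the fitted concentration of half-maximal effect; plate controls were basal vehicle for no effect and high inhibitor control for full effect; nearly all actives have a fitted effect of over 50% in size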
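Concentration–response in CHO-M1 cells, lithium-potentiated; 30 min at 37C. IP1 detected by competitive TR-FRET after 10 min lysis at RT. Hill-fitted AC50.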
* hit, by the source's call; [ ] = remark or other dose. A selection: hits, their analogues and other compounds. The true share with any hit is near 11%. Unless noted, calls come from the whole dose curve; as a rule, active = well fitted inhibition curve with a large enough effect (not every such curve was filed as active); inconclusive = small, poorly fitted or top-dose-only effect, or another doubt; inactive = no such curve, though single readings can be large or run the other way. Unless noted, % is set by controls: 0 for no effect and ±100 for the full control effect.

Screening O=C(O)C1CC=CCC1C(=O)Nc1cccc(F)c1 (stereo not drawn) returned PNC assembly inh -5.8, IMPase inh 8.5, HPGD inh -21.0%, ALDH1A1 block 28.2µM*, 12-hLO inh 5.2% and IMPase Li cell 19.5%[38.3 µM].
For Cn1cccc1/C=C1\Cc2ccccc2C1=O the results were ALDH1A1 block 11.2µM* and IMPase Li cell -10.1%.
Screening N#Cc1cc2c(nc1SCC(O)CS(=O)(=O)Cc1ccc(Cl)cc1)CCCC2 (stereo not drawn) returned PNC assembly inh -9.8, IMPase inh 1.1, HPGD inh -25.2%, ALDH1A1 block inconclusive, 12-hLO inh -5.1% and IMPase Li cell 4.0%[38.3 µM].
Screening COc1cccc2c1C(=O)c1c(O)c3c(c(O)c1C2=O)C[C@@](O)(C(=O)CO)C[C@H]3O[C@H]1C[C@@H](N)[C@H](O)[C@@H](C)O1.[W] returned HPGD inh -3.0%, ALDH1A1 block -10.6%[13.5 µM], 12-hLO inh -2.7%[11.4 µM] and IMPase Li cell -0.2%.
O=C(NCc1cccnc1)C(=O)Nc1ccc2c(c1)OCO2 was read as ALDH1A1 block 2.4% and IMPase Li cell 1.2%.
`Cc1nn(Cc2ccc(Cl)cc2)c(C)c1NC(=O)c1ccc([N+](=O)[O-])cc1` gave PNC assembly inh -83.9*, IMPase inh 3.2, ALDH1A1 block 3.9% and 12-hLO inh 1.9%.
`NC(=S)NNC(=O)Nc1ccc(Cl)c(Cl)c1` gave PNC assembly inh 26.5, HPGD inh -19.8%, ALDH1A1 block 28.2µM*, 12-hLO inh -7.7% and IMPase Li cell 0.2%.
Screening Cc1ccc(C2CC(=O)N3CN(Cc4ccco4)CSC3=C2C#N)cc1 (stereo not drawn) returned PNC assembly inh 7.6, IMPase inh 3.7, HPGD inh 15.8µM*, ALDH1A1 block 11.2µM*, 12-hLO inh -22.3% and IMPase Li cell 2.6%[38.3 µM].
`Cc1cccc(-c2nc3c(cnn3-c3ccccc3)c(=O)n2-c2cccc(Cl)c2)c1` gave IMPase inh 2.3.
Screening O=C(Oc1nsnc1N1CCOCC1)c1ccccc1 returned PNC assembly inh inconclusive, IMPase inh 6.8, HPGD inh -26.7%, ALDH1A1 block 28.2µM*, 12-hLO inh -5.5% and IMPase Li cell -3.9%[38.3 µM].
Cc1ccc(CCNC(=O)c2ccc(Nc3nc4ccccc4n4nnnc34)cc2)cc1 was read as IMPase inh -10.0.
For O=C(Nc1nc(-c2ccccn2)cs1)c1ccccc1-n1cnnn1 the results were ALDH1A1 block 10µM*.
C[C@]12CCC(=O)C=C1CCC1C3CC[C@](O)(C(=O)CO)[C@@]3(C)CC3OC312 (stereo partly drawn) was read as HPGD inh -8.0%, ALDH1A1 block inconclusive and IMPase Li cell 7.4%.
For CCn1c2ccccc2c2cc(NS(=O)(=O)c3ccc(C)cc3)ccc21 the results were PNC assembly inh 4.6, IMPase inh -0.9, HPGD inh -15.9%, ALDH1A1 block -9.0%, 12-hLO inh -14.2% and IMPase Li cell -6.6%[38.3 µM].
CCOC(=O)Cc1csc(NC(=O)c2sc3nc4cc(C)ccc4cc3c2N)n1 was read as PNC assembly inh -23.5, IMPase inh -5.3, HPGD inh -4.2%, ALDH1A1 block 7.6%, 12-hLO inh -11.8% and IMPase Li cell -14.3%.
For COc1ccc2c(c1OC)C(=O)N(c1cccc(C)c1)C2=O the results were PNC assembly inh -1.5, IMPase inh inconclusive, HPGD inh -13.1%, ALDH1A1 block 5.01µM*, 12-hLO inh -4.4% and IMPase Li cell 0.1%[38.3 µM].
Screening NC(=O)CC[C@H](NC(=O)OCc1ccccc1)C(=O)OCc1ccc(Cl)cc1 returned PNC assembly inh -92.9*, HPGD inh -13.3%, ALDH1A1 block 6.0%, 12-hLO inh -1.2% and IMPase Li cell 25.5%.
For Cc1cccc(CN2CCN(CC(=O)N3CCCC3)C2=O)c1 the results were PNC assembly inh inconclusive, IMPase inh -8.1, HPGD inh 2.3%, ALDH1A1 block 9.2%, 12-hLO inh -4.6% and IMPase Li cell 14.9%[38.3 µM].
For Cc1ccc(/C=C/C(=O)Nc2cc(=O)n(C)c(=O)n2C)o1 the results were PNC assembly inh -12.1, HPGD inh -10.9%, ALDH1A1 block 22.4µM*, 12-hLO inh -1.4% and IMPase Li cell 6.0%.
`N=c1sccn1CC(=O)Nc1ccc(Cl)cc1[N+](=O)[O-]` gave ALDH1A1 block 28.2µM*.
For CN(C)c1ccc(N/C=C/C(=O)c2ccc(F)cc2)cc1 the results were PNC assembly inh -28.9, IMPase inh 21.7, HPGD inh -7.1%, ALDH1A1 block -2.7%, 12-hLO inh -28.6% and IMPase Li cell 28.9%[38.3 µM].
Screening CN(C)c1ccc(C=Nc2ccc(N(C)C)cc2)cc1 returned PNC assembly inh 40.6, IMPase inh 42.6, HPGD inh -27.2%, ALDH1A1 block 2.24µM*, 12-hLO inh -14.6% and IMPase Li cell 35.0%.
CCOc1ccc(CNc2ccc(CNc3ncn[nH]3)cc2)cc1 was read as ALDH1A1 block -0.8% and IMPase Li cell 9.2%.
`N#C/C(=C(/O)c1ccc(C(=O)c2ccccc2)cc1)c1nc2ccccc2[nH]1` gave ALDH1A1 block 15.2%.
Screening COc1cccc(OCCCCn2c(-c3ccc(Cl)cc3)nc3ccccc3c2=O)c1 returned IMPase inh 7.5.
`CC1(C)CC(=O)C2=C(C1)OC(N)=C(C#N)C2C1C=CCCC1` (stereo not drawn) gave PNC assembly inh inconclusive, IMPase inh -1.3, HPGD inh -24.9%, ALDH1A1 block 3.98µM*, 12-hLO inh -11.6% and IMPase Li cell 32.4%[38.3 µM].
N#CCCn1c(=O)c(-c2ccc(Cl)cc2)nc2cnc(Oc3cccc(Cl)c3)nc21 was read as HPGD inh -7.2%, ALDH1A1 block inconclusive, 12-hLO inh -4.4% and IMPase Li cell 11.2µM*.
For Cc1ccc(Nc2nc3ccc(C)cc3nc2-n2nc(C)cc2C)c(C)c1 the results were IMPase inh -2.7.
